# Measured values from PubChem BioAssay AID651678 (Sanford-Burnham Center for Chemical Genomics, 2012).
# This is one part of the list. Calls of active or inactive are those of the source. Cut-off read from the data, not from the text of the source: active = inhibition mostly above about 35% (no sharp cut-off); inactive = mostly below about 32%.
# Target: Sentrin-specific protease 1 (Homo sapiens) (UniProt Q9P0U3)
# Assay: human SENP1 catalytic domain inhibitors, confirmation, biochemical, FRET endpoint, single concentration (AID 651678);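 note: 0% = enzyme with DMSO and 100% = no enzyme control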
# Conditions: recombinant SENP1, CyPet-SUMO1-YPet FRET cleavage; at 10 µM; stronger effect = higher value
# Chain of Sentrin-specific protease 1 (Homo sapiens) (Q9P0U3 419-644 limits assumed): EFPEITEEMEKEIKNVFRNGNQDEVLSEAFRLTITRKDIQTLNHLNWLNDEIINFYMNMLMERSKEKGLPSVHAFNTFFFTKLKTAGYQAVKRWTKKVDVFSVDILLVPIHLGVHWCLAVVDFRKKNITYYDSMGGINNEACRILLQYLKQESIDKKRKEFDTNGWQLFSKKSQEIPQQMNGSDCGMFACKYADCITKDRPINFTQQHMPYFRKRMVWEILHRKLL
row,Compound,inhibition
1,Cn1c(-c2sc3cc(C(F)(F)F)cnc3c2-c2ccccc2)n[nH]c1=S,-1.85% (inactive)
2,CCCCCn1nnnc1-c1nc2cc3ccccc3cc2[nH]c1=O,84.5% (active)
3,O=C1C=C(c2cccc(Cl)c2O)C[C@@H](c2ccc(F)cc2)C1,94.1% (active)
4,COc1cc(/C=C2\CCCc3c2nc2ccccc2c3C(=O)O)cc(Cl)c1O,97.5% (active)
5,Cc1cc(C(=O)N/N=C/c2ccc(N3CCOCC3)cc2)c(C)o1,29.1% (inactive)
6,O=[N+]([O-])c1ccc(N=NNc2ccc([N+](=O)[O-])cc2)cc1,20.1% (inactive)
7,N/C(=N\OC(=O)N1c2ccccc2Sc2ccccc21)c1ccc(Br)cc1,-2.12% (inactive)
8,c1coc(-c2nc3nc4ccccc4n3nc2-c2ccco2)c1,19.4% (inactive)
9,Cc1cccc(C)c1Nc1c(-c2ccccc2O)nc2ncccn12,16.2% (inactive)
10,O=C(NC(=O)c1ccccc1)Nc1ccccc1O,0.15% (inactive)
11,COc1ccc(OC)c(C2C3=C(N=c4s/c(=C\c5cccc(O)c5)c(=O)n42)c2ccccc2CC3)c1 (stereo unspecified),35.7% (inactive)
12,CCN(CC)S(=O)(=O)c1cc([N+](=O)[O-])ccc1N=Nc1c(O)n(C)c2ccccc12,10.5% (inactive)
13,CCOC(=O)C1CCN(c2ncnc3c2c(-c2ccccc2)cn3-c2ccc(C)cc2)CC1,6.42% (inactive)
14,Cc1ccc2c(c1)nnc1nnc(SCC(=O)O)n12,71.8% (active)
15,O=C(CCN1C(=O)/C(=C/c2cccs2)SC1=S)NNC(=O)c1cccc(O)c1,66.9% (active)
16,O=C1/C(=C/c2coc3ccc(O)cc3c2=O)SC(=S)N1c1ccccc1,3.85% (inactive)
17,CC(=O)c1cccc(-c2cnc3c(NC=O)cc(-c4ccc(N(C)C)cc4)cn23)c1,57.9% (active)
18,COc1ccc(N2C(=O)C3C(C2=O)C(C(=O)c2ccccc2)N2CCCC32)cc1 (stereo unspecified),36.9% (active)
19,O=C1CC[C@@H]2CC3(C[C@@H]4CCN1[C@H]24)Nc1cc([N+](=O)[O-])ccc1NC3=NC1CCCCC1 (stereo partly specified),21.6% (inactive)
20,Fc1cccc(Cc2c(-c3cccc(Cl)c3)nc3ccc(Br)cn23)c1,4.53% (inactive)
21,Cc1ccc(C(=O)N/N=C\c2cc(Br)c(Br)o2)cn1,11.3% (inactive)
